Test results taken from PubChem BioAssay.
Results with a measured potency or affinity are listed apart. Active and inactive are the calls of the source. Cut-off not given; nearly all actives show IC50 up to about 0.91 µM.

Molecular target: Calcium-dependent protein kinase 4 (Plasmodium falciparum (isolate 3D7)) (UniProt Q8IBS5)
Test: PfCDPK4 kinase inhibitors, biochemical, TCAMS library (AID 1159588)
Settings: recombinant PfCDPK4, Kinase-Glo ATP depletion luminescence

Chain of Calcium-dependent protein kinase 4 (Plasmodium falciparum (isolate 3D7)) (Q8IBS5 whole entry, looked up): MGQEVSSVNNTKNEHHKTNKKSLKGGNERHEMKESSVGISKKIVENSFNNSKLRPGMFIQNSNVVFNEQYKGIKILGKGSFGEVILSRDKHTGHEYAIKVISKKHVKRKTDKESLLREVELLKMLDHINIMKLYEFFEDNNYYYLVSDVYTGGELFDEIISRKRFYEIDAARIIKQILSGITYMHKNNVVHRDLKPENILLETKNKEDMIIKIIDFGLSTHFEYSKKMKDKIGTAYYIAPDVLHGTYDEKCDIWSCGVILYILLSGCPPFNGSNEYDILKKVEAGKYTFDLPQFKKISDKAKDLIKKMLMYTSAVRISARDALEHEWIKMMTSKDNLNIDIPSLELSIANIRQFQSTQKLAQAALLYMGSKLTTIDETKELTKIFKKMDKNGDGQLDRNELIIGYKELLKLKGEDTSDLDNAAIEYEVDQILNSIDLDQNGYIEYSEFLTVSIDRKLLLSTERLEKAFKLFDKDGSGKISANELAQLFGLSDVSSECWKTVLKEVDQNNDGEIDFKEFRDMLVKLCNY

outcome, inactive:
CCOC(=O)N1CCN(CCCCCNc2cc(C)nc(/N=C(\N)Nc3ccc(Cl)cc3)n2)CC1
COc1cc(CCNC(=O)Cc2ccc3ccccc3c2)ccc1OCc1ccccc1
CCN(Cc1cccc2ccccc12)c1ccc2nc(N)nc(N)c2c1
CCn1c(O)c(N=NC(=S)N2CCCC2)c2ccccc21
CCCCC#Cc1cnc2nc(N)[nH]c(=O)c2n1
NC(=NCC1CC1c1ccccc1)c1cccc(C(N)=NCC2CC2c2ccccc2)n1 (centres undefined)
COc1ccc(Cc2c(Cl)nc3nc(N)nc(N)c3c2C)cc1
CCCCc1cc(Cc2cnc(N)nc2N)cc(OC)c1OC
COc1cccc2c(O)c(CNC3CCCCC3)ccc12
Cc1nc(N)nc(N)c1-c1cc(Cl)c(Cl)c(Cl)c1
Cc1[nH]c(C)c(-c2ccc(-c3ccc(F)cc3)cc2)c(=O)c1Cl
CC(C)Cn1cc2c(ccc3nc(N)nc(N)c32)n1
CCN(CC)CCNc1cc(C)nc(/N=C(\N)Nc2ccc(Cl)cc2)n1
CCNC(=NCc1ccccc1)NCCCCCCNC(=NCc1ccccc1)NCC
Cc1[nH]c(C)c(-c2ccc(Oc3ccc(Cl)c(Cl)c3)cc2)c(=O)c1Br
Cc1ccc2ccncc2c1N
CCCc1cc(Cc2cnc(N)nc2N)c2cccnc2c1OC
Cn1c(=N)cc(-c2cccc(I)c2)c2c(=O)[nH]c(N)nc21
CN(C)S(=O)(=O)n1ccc2c3c(N)nc(N)nc3ccc21
Cc1[nH]c(C)c(-c2ccc(Oc3cc(Cl)cc(Cl)c3)cc2)c(=O)c1Br
CCCCNCc1ccc(OCc2cccc(COc3ccc(CNCCCC)cc3I)c2)c(I)c1
CCCCOc1c(CCNCCCCNCCc2cc(OC)c3ccccc3c2OCCCC)cc(OC)c2ccccc12
c1ccc2c(NCCOCCNc3c4ccccc4nc4ccccc34)c3ccccc3nc2c1
Cc1[nH]c(C)c(-c2ccc(Oc3cccc(OC(F)(F)F)c3)cc2)c(=O)c1Cl
Oc1ccc2c(CNC3CCCCC3)c(O)ccc2c1CNC1CCCCC1
CC(C)Cn1ccc2c3c(N)nc(N)nc3ccc21
COc1cc(Cc2cnc(N)nc2N)cc(OCCCCNS(=O)(=O)C(F)(F)F)c1OC
CC(=O)Oc1c(Cl)c(C)nc(C)c1-c1ccc(Oc2ccc(Cl)cc2)cc1
Oc1c(CNC2CCCCC2)cc(Cl)c2ccccc12
COc1ccc(-c2cnc(N)nc2N)cc1Cl
Cc1c(Cc2ccc(C(C)C)cc2)cnc2nc(N)nc(N)c12
Cc1nc(N)nc(N)c1-c1ccc(Br)c(Br)c1
COc1cc(Cc2cnc(N)nc2N)cc(OCCCC(=O)O)c1OC
Cc1[nH]c(C)c(-c2ccc(Oc3ccc(S(C)=O)cc3)cc2)c(=O)c1Br (centres undefined)
CN1CCN(c2ccc3nc(-c4ccc5nc(-c6ccc([N+](=O)[O-])c(N)c6)[nH]c5c4)[nH]c3c2)CC1
CCCc1cc2c3c(N)nc(N)nc3ccc2n1CC
COc1ccc(OC)c(Cc2c(C)nc3nc(N)nc(N)c3c2C)c1
CCC(C(C)C)n1ccc2c3c(N)nc(N)nc3ccc21 (centres undefined)
C=CCn1ccc2c3c(N)nc(N)nc3ccc21
